{
  "source": "PubChem BioAssay (NCATS)",
  "note": "Records with an inconclusive call do not appear. The source made the active and inactive calls. Calls follow the shape of the dose curve; as a rule, active = well fitted inhibition curve with a large enough effect; inconclusive = small, poorly fitted or top-dose-only effect; inactive = flat fitted curve, though single readings scatter.",
  "data": [
    {"target": "Aldehyde dehydrogenase, mitochondrial (Homo sapiens) (UniProt P05091)", "test": "qHTS for Inhibitors of the Aldehyde Dehydrogenase Family (ALDH2) Primary screen (AID 2061308);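 also: plate controls were vehicle for no effect and reference inhibitor for full effect; nearly all actives have a fitted effect of over 55% in size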", "conditions": "ALDH2 enzyme inhibition qHTS, 1536-well; series mostly up to 56 µM; activity change, negative = inhibition: at the top concentration", "values": [
      {"smiles": "O=C1CCCC2=C1C(c1[nH]ncc1Cl)N=C(Nc1nc3c(Cl)cccc3o1)N2", "note": "(configuration not stated)", "activity change, negative = inhibition": "-0.683% (inactive)"},
      {"smiles": "Cc1cc(C)nc(NC(=S)N2CCN(c3nc4ccccc4o3)CC2)c1", "activity change, negative = inhibition": "10.4% (inactive)"},
      {"smiles": "O=C(/C=C/c1ccccc1)Nc1cccc(S(=O)(=O)Nc2ccccc2F)c1", "Potency": "inactive"},
      {"smiles": "COc1ccc(OC)c(-c2nnc3n2N=C(c2c(OC)cccc2OC)CS3)c1", "activity change, negative = inhibition": "7.52% (inactive)"},
      {"smiles": "O=C(Nc1ccc(S(=O)(=O)Nc2nccs2)cc1)c1ccnc2ccccc12", "activity change, negative = inhibition": "-6.26% (inactive)"},
      {"smiles": "N#Cc1c(-c2ccccc2C(F)(F)F)nc2ccccc2c1NCc1ccc(-c2cccnc2)cc1", "activity change, negative = inhibition": "-5.69% (inactive)"},
      {"smiles": "COc1ccc(C2Nc3ccccc3C(=O)N2CCCN(C)C)cc1COc1c(C)cc(NC(C)=O)cc1C", "note": "(configuration not stated)", "activity change, negative = inhibition": "12.2% (inactive)"},
      {"smiles": "Cc1nc(C(C)N(C)c2ncnc3ccc(-c4ccc5c(c4)OCO5)cc23)cs1", "note": "(configuration not stated)", "activity change, negative = inhibition": "1.57% (inactive)"},
      {"smiles": "COc1cccc(C2=Nn3c(nnc3-c3ccccc3OC)SC2)c1", "activity change, negative = inhibition": "9.06% (inactive)"},
      {"smiles": "Cc1cc(-c2nnc3n2CCCCC3)c(C)n1-c1cccc(C(F)(F)F)c1", "activity change, negative = inhibition": "-17.2% (inactive)"},
      {"smiles": "COC(=O)c1ccc(O)c2ncc(N(C)C)cc12", "activity change, negative = inhibition": "-4.72% (inactive)"},
      {"smiles": "c1csc(CNc2ncnc3ccc(-c4ccc5c(c4)OCO5)cc23)n1", "activity change, negative = inhibition": "7.55% (inactive)"},
      {"smiles": "Cc1ccc(S(=O)(=O)Nc2ccccc2Nc2nc(-c3ccccc3)cs2)cc1", "activity change, negative = inhibition": "-6.16% (inactive)"},
      {"smiles": "O=C(NNC(=O)c1nc2ccccc2[nH]1)OCc1ccccc1", "activity change, negative = inhibition": "0.32% (inactive)"},
      {"smiles": "COc1cc(OC)cc(-c2nnc3n2N=C(c2c(OC)cccc2OC)CS3)c1", "activity change, negative = inhibition": "3.42% (inactive)"},
      {"smiles": "Cc1cnc(-c2ccccc2C(C)C)nc1NCC1CCN(c2cccnc2)C1", "note": "(configuration not stated)", "activity change, negative = inhibition": "5.03% (inactive)"},
      {"smiles": "N#Cc1ccccc1CCc1nc2ncc(Br)cc2[nH]1", "activity change, negative = inhibition": "-5.45% (inactive)"}
    ]}
  ]
}
